Data as given in the supplement of paper PMC9694430.
Several values for one entry are separate records, joined by “and”; a condition that tells them apart may be missing. Identical values can stand only once.

System: LOC_OS01G21960-cb002
Experiment: thermal shift delta Tm vs DMSO control; higher = stronger stabilization (binding)
Details: 12.5 µM; protein concentration 2 µM
Procedure, shortened: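 Thermal shift values come from differential scanning fluorimetry on purified rice kinase domains made in E. coli, with melting temperatures obtained from Boltzmann fits. Samples of 19.5 μl held 2 μM kinase, 100 mM potassium phosphate pH 7.5, 150 mM NaCl, 10% glycerol, 5 × SYPRO Orange and compound in DMSO, and were heated from 25°C to 95°C at 0.05°C/s. Each shift is a triplicate mean relative to the DMSO-only protein sample.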
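Note: purified Escherichia coli-expressed rice kinase domain construct.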

Structure (SMILES)	thermal shift delta Tm
COc1cc(N2CCN(C)CC2)ccc1Nc1nccc(-c2cn(C)c3cnccc23)n1	1.48 °C
CN1CCN(c2nc(C3=C(c4c[nH]c5ccccc45)C(=O)NC3=O)c3ccccc3n2)CC1 [Sotrastaurin]	2.53 °C
CCN(CC)CCCC(C)Nc1nc(C)cc(Nc2ccc3nc(C)cc(N)c3c2)n1 (stereo not drawn)	0.15 °C
CN(C)C[C@@H]1CCn2cc(c3ccccc32)C2=C(C(=O)NC2=O)c2cn(c3ccccc23)CCO1	2.83 °C
CCn1c2ccccc2c2cc(Nc3ccnc(NCCCN4CCOCC4)n3)ccc21	0.58 °C
O=C1NCCc2[nH]c(-c3ccncc3)cc21	2.12 °C
Oc1cc(O)cc(/C=C/c2ccc(O)c(O)c2)c1 [Piceatannol]	-0.47 °C
CC(C)(C#N)c1ccc(N2C(=O)OCc3cnc4ccc(-c5cnc6ccccc6c5)cc4c32)cc1	0.66 °C
N#CCNC(=O)c1ccc(-c2ccnc(Nc3ccc(N4CCOCC4)cc3)n2)cc1 [Momelotinib (CYT387)]	2.72 °C
Cc1cc(C(=O)Nc2nc3cccc(Cl)c3n2[C@@H]2CCCCN(C(=O)/C=C/CN(C)C)C2)ccn1 [Nazartinib (EGF816, NVS-816)]	1.25 °C
COc1cc(OC)cc(N(CCNC(C)C)c2ccc3ncc(-c4cnn(C)c4)nc3c2)c1	0.2 °C
O=C1c2ccc(Nc3ccc(F)cc3F)cc2CCc2ccc(OC[C@H](O)CO)cc21 [Skepinone-L]	0.57 °C
O=C1CCc2c(Oc3ccc4c(c3)[C@@H]3[C@H](O4)[C@H]3c3nc4cc(C(F)(F)F)ccc4[nH]3)ccnc2N1 [Lifirafenib (BGB-283)]	1.8 °C
N#C/C(=C(/N)Sc1ccc(N)cc1)c1ccccc1C(F)(F)F	0.38 °C
COc1ccc(CC(=O)Nc2nc3c(s2)CCc2ccccc2-3)cc1OC	0.69 °C
CCn1c(-c2nonc2N)nc2c(C#CC(C)(C)O)ncc(OC[C@H]3CCCNC3)c21	0.53 °C
Cn1cc(-c2ccc3nnc(Sc4ccc5ncccc5c4)n3n2)cn1	0.18 °C
CCc1nc(C(N)=O)c(Nc2ccc(N3CCC(N4CCN(C)CC4)CC3)c(OC)c2)nc1NC1CCOCC1 [Gilteritinib (ASP2215)]	3.21 °C
CC(C)(CCCCCC(O)CCCCCC(C)(C)C(=O)O)C(=O)O	0.39 °C

Structure (SMILES)	thermal shift delta Tm
CCN1CCN(Cc2ccc(Nc3ncc(F)c(-c4cc(F)c5nc(C)n(C(C)C)c5c4)n3)nc2)CC1	3.11 °C
Cc1cnc(NC(=O)Nc2cc(Br)c(C)cc2OC[C@@H]2CNCCO2)cn1	0.58 °C
CCn1c(=O)c(-c2ccc(Cl)cc2Cl)cc2cnc(Nc3ccc(N4CCNCC4)c(F)c3)nc21	0.97 °C
C=CC(=O)Nc1cccc(Oc2nc(Nc3ccc(N4CCN(C)CC4)cc3OC)ncc2Cl)c1	0.29 °C
CCS(=O)(=O)Nc1ccc2c(c1)/C(=C(/Nc1ccc(CN3CCCCC3)cc1)c1ccccc1)C(=O)N2 [Hesperadin]	3.67 °C
COCCOc1cnc2ccn([C@H](C)c3nnc4c(F)cc(-c5cnn(C)c5)cn34)c(=O)c2c1	0.42 °C
COc1ccc(-c2cc3c(C)nc(N)nc3n([C@H]3CC[C@H](OCCO)CC3)c2=O)cn1	0.57 °C
CS(=O)(=O)c1ccc(-c2cnc(N)c(C(=O)Nc3ccccc3)n2)cc1	1.15 °C
C=CC(=O)Nc1ccc(CN2C(=O)N(c3cc(OC)cc(OC)c3)Cc3cnc(Nc4ccc(N5CCN(C)CC5)cc4)nc32)cc1	1.74 °C
c1ccc(-c2[nH]ncc2-c2ccnc3ccccc23)nc1	0.76 °C
COc1ccc(Cl)c(Nc2nc3ccccc3nc2NS(=O)(=O)c2cccc(NC(=O)C(C)(C)N)c2)c1 [Pilaralisib (XL147)]	0.73 °C
CN1CCN(CCOc2cc(OC3CCOCC3)c3c(Nc4c(Cl)ccc5c4OCO5)ncnc3c2)CC1 [Saracatinib (AZD0530)]	0.14 °C
COc1cc2nccc(Oc3ccc(NC(=O)C4(C(=O)Nc5ccc(F)cc5)CC4)cc3)c2cc1OC [Cabozantinib malate (XL184)]	0.57 °C
Cc1cc(C)c(/C=C2\C(=O)Nc3ccccc32)[nH]1 [Semaxanib (SU5416)]	1.45 °C
NC(=O)c1ncn([C@@H]2O[C@H](CO)[C@@H](O)[C@H]2O)c1N [AICAR (Acadesine)]	0.94 °C
CN(c1ncccc1CNc1nc(Nc2ccc3c(c2)CC(=O)N3)ncc1C(F)(F)F)S(C)(=O)=O	2.13 °C and 2.41 °C
O=c1cc(N2CCOCC2)oc2c1ccc1ccccc12	-0.09 °C
CCn1c(-c2nonc2N)nc2cnc(Oc3cccc(NC(=O)c4ccc(OCCN5CCOCC5)cc4)c3)cc21	0.9 °C
OC1CCC(Oc2cccc3cnc(Nc4ccc5nc[nH]c5c4)nc23)CC1 (stereo not drawn)	4.16 °C
